Experimental data taken from PubChem BioAssay (Tox21).
Results filed as inconclusive are left out. Activity calls are given as the source filed them. Calls follow the shape of the dose curve; as a rule, active = well fitted cell-killing curve with a large enough effect in the repeat runs; inconclusive = weak or mixed curves, or effect the other way; inactive = flat fitted curve, though single readings scatter.
% is scaled to controls: 0 for no effect and ±100 for the full control effect.

Test: qHTS assay to identify small molecule antagonists of the retinoid acid receptor (RAR) signaling pathway - cell viability counter screen (AID 1159551); also: nearly all actives have a fitted effect of over 35% in size
Settings: C3RL4 cells viability, ATP luminescence (CellTiter-Glo), 6 h; series mostly up to 92.4 µM; activity change, negative = cytotoxicity: at the top concentration
Description: U.S. Tox21 Program National Center for Advancing Translational Sciences [NCATS] NIH Chemical Genomics Center [NCGC] U.S. Environmental Protection Agency [EPA] National Institutes of Environmental Health Sciences [NIEHS] National Toxicology Program [NTP] U.S. Food and Drug Administration [FDA] Tox21 Assay Overview: All-trans Retinoic acid (atRA) is the potent natural metabolite of retinol and plays an important role in normal embryonic development and maintenance of cellular phenotype in adult animals. atRA is the activating ligand for the retinoic acid receptors (RARs) which form heterodimers with retinoid X receptors (RXRs) on the retinoic acid response element (RARE). Through activation of the RAR/RXRs nuclear receptors, atRA regulates the transcription of a large number of protein-coding genes and regulatory RNAs. Intracellular levels of atRA are controlled by the retinol signaling pathway (RSP) that regulates the biosynthesis and catabolism of atRA to maintain physiological levels. Chemicals that interfere with the RSP can cause abnormal intracellular levels of atRA and therefore are potential developmental toxicants. To assess compounds for the potential adverse effect on embryonic development through interfering with retinol signaling, a cell-based RARE luciferase reporter gene assay was used. C3RL4 cell line (OARSA/CFSAN/FDA, Laurel, MD) was used to screen Tox21 10K compound library for identifying inhibitors of the RSP. Also cytotoxicity was assessed by determining the viability of cells based on the quantitation of ATP.
Tox21 Assay Protocol Summary: C3RL4 cells were seeded at 1,000/well in 4 uL of assay medium into white solid 1,536-well tissue culture plates (Greiner Bio-One North America Inc. Monroe, NC) using a Multidrop Combi (Thermo Scientific, Waltham, MA) dispenser. After incubation at 37 C and 5% CO2 for an overnight, 23 nL of compounds dissolved in DMSO, positive control or DMSO only were transferred by a Pintool station (Kalypsys, San Diego, CA). One ul of 1 uM (final concentration) of Retinol was added right after the compound addition by using a Flying Reagent Dispenser (FRD) (Aurora Discovery, San Diego, CA). After 6 hr incubation at 37 C and 5% CO2, 5 uL of CellTiter-Glo reagent (Promega Corporation, Madison, WI) was added to each assay plate using an FRD. Luminescence was quantified on a ViewLux plate reader (PerkinElmer, Waltham, MA) after 30 min incubation at room temperature.
In the case of `CC(C)C(=O)OCc1cccc(OC(=O)[C@@H]2N3C(=O)[C@@H](NC(=O)Cc4ccccc4)[C@H]3SC2(C)C)c1`, the “activity change, negative = cytotoxicity” value is reported as 2.35% [at 42.5 µM] (inactive). In the case of `C[C@@H]1O[C@@H](O[C@@H]2[C@@H](O)[C@H](OCCc3ccc(O)c(O)c3)O[C@H](CO[C@@H]3O[C@H](CO)[C@@H](O)[C@H](O)[C@H]3O)[C@H]2OC(=O)/C=C/c2ccc(O)c(O)c2)[C@H](O)[C@H](O)[C@H]1O`, the “activity change, negative = cytotoxicity” value is reported as -3.23% (inactive). With `CCn1ccc(NS(=O)(=O)c2ccc(N)cc2)nc1=O` the “activity change, negative = cytotoxicity” value was 2.41% [at 42.5 µM] (inactive). With `CC/C=C\CC1=C(C)CCC1=O` the “activity change, negative = cytotoxicity” value was -0.645% (inactive). For `CCCCOCCOC(=O)COc1nc(Cl)c(Cl)cc1Cl`, the “activity change, negative = cytotoxicity” value was 3.13% (inactive). With `CN(C)C(=O)CNC(=O)Cc1ccccc1` the “activity change, negative = cytotoxicity” value was 0.434% [at 42.5 µM] (inactive). For `CCOc1cc([N+](=O)[O-])c(OCC)cc1N1CCOCC1`, the “activity change, negative = cytotoxicity” value was -0.204% (inactive). In the case of `CC(CO)c1ccccc1` (stereo not given), the “activity change, negative = cytotoxicity” value is reported as 0.603% (inactive). For `O=C(O)c1cc(Br)c(O)c(Br)c1`, the “activity change, negative = cytotoxicity” value was -1.07% (inactive). In the case of `CC1COc2ccccc2N1` (stereo not given), the “activity change, negative = cytotoxicity” value is reported as 0.114% (inactive). For `Cc1cccc2nccnc12`, the “activity change, negative = cytotoxicity” value was 0.115% (inactive). For `COP(=O)(OC)OC(c1ccc(Cl)cc1)P(=O)(OC)OC` (stereo not given), the “activity change, negative = cytotoxicity” value was 1.7% [at 42.5 µM] (inactive). In the case of `Nc1ccc(S(=O)(=O)Nc2ccc(Cl)nn2)cc1`, the “activity change, negative = cytotoxicity” value is reported as -0.0044% [at 42.5 µM] (inactive). For `COC(=O)C1CC(=O)C(C(=O)OC)CC1=O` (stereo not given), the activity change, negative = cytotoxicity was 3.23% [at 8.39 µM] (inactive). With `Brc1ccc(-c2ccccc2)cc1` the “activity change, negative = cytotoxicity” value was 2.26% (inactive). For `CC(=O)NCc1c(I)c(NC(C)=O)c(I)c(C(=O)O)c1I`, the “activity change, negative = cytotoxicity” value was 2.51% [at 42.5 µM] (inactive). In the case of `CCCC/C=C/C=C\C=O`, the “activity change, negative = cytotoxicity” value is reported as -0.554% (inactive). In the case of `Nc1ccc([N+](=O)[O-])c(N)c1`, the “activity change, negative = cytotoxicity” value is reported as -1.9% (inactive). For `CC(=O)OC(C)OC(=O)C(C)c1ccc(-c2ccccc2)c(F)c1` (stereo not given), the “activity change, negative = cytotoxicity” value was 2.35% [at 42.5 µM] (inactive). With `OC[C@H](Cc1cccc(O)c1)[C@H](CO)Cc1cccc(O)c1` the “activity change, negative = cytotoxicity” value was 2.94% (inactive). With `NCCN1CCOCC1` the “activity change, negative = cytotoxicity” value was 4.38% (inactive). With `COc1cc(C(=S)N2CCOCC2)cc(OC)c1OC` the “activity change, negative = cytotoxicity” value was 4.17% [at 42.5 µM] (inactive). In the case of `Cc1ccc2c(c1)OCC(=O)CO2`, the “activity change, negative = cytotoxicity” value is reported as 6.61% (inactive). For `CCCCCCCCCC(C)=O`, the “activity change, negative = cytotoxicity” value was 4.61% (inactive). For `C=C(C)C(=O)OCCN(CC)CC`, the “activity change, negative = cytotoxicity” value was -0.0831% (inactive). With `FC(F)(F)c1ccccc1-n1ccnc1` the “activity change, negative = cytotoxicity” value was -0.899% [at 42.5 µM] (inactive). In the case of `CC(C)c1ccc2cc(C(C)C)ccc2c1`, the “activity change, negative = cytotoxicity” value is reported as -0.503% (inactive). In the case of `OCCC(F)(F)C(F)(F)C(F)(F)C(F)(F)C(F)(F)C(F)(F)C(F)(F)C(F)(F)F`, the “activity change, negative = cytotoxicity” value is reported as 3.05% (inactive). For `NS(=O)(=O)c1ccc(NC(=O)CCC(=O)O)cc1`, the “activity change, negative = cytotoxicity” value was 2.53% [at 42.5 µM] (inactive). For `Cc1cc(NC(=O)C2=C(O)c3ccccc3S(=O)(=O)N2C)no1`, the “activity change, negative = cytotoxicity” value was -0.0428% [at 42.5 µM] (inactive). For `CC(=O)NCCCCCC(=O)O`, the “activity change, negative = cytotoxicity” value was -0.693% [at 42.5 µM] (inactive). In the case of `COC(=O)[C@@H]1[C@H]2C[C@H]3c4[nH]c5ccccc5c4CCN3C[C@@H]2CC[C@@H]1O`, the “activity change, negative = cytotoxicity” value is reported as 0.0023% [at 42.5 µM] (inactive). In the case of `c1ccc2nccnc2c1`, the “activity change, negative = cytotoxicity” value is reported as 1.35% (inactive). With `ClCCCl` the “activity change, negative = cytotoxicity” value was 4.63% (inactive). In the case of `CCCCCCN`, the “activity change, negative = cytotoxicity” value is reported as 4.48% (inactive). For `O=S(=O)(O)CCN1CCN(CCO)CC1`, the “activity change, negative = cytotoxicity” value was 3.6% (inactive). With `C#CC(C)N(C)C(=O)Nc1ccc(Cl)cc1` (stereo not given) the “activity change, negative = cytotoxicity” value was -1.23% (inactive). For `COc1ccc(S(=O)(=O)N2c3ccc(Cl)cc3[C@@](O)(c3ccccc3Cl)[C@H]2C(=O)N2CCC[C@@H]2C(N)=O)cc1OC`, the “activity change, negative = cytotoxicity” value was 2.66% [at 42.5 µM] (inactive). With `Cc1c(I)c(=O)n(-c2ccccc2)n1C` the “activity change, negative = cytotoxicity” value was 3.11% [at 42.5 µM] (inactive). With `CC(C(=O)O)c1ccc2c(c1)CC(=O)c1ccccc1S2` (stereo not given) the “activity change, negative = cytotoxicity” value was 3.91% [at 42.5 µM] (inactive).
